Measured values from the supplement of paper PMC6555819.

These sequences were tested on VDR:RXRa (NR concentration 270 nM, RXRa partner concentration 90 nM) (assay: PBM binding z-score (relative to random genomic background probes); higher = stronger binding; sequences stand for … in GC…GCGATTGACAGCGTAGAATGAAGG).
Procedure, shortened: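 The probes on custom Agilent 4×180K protein-binding microarrays were double-stranded, with 34-nt variable regions bearing direct-repeat seeds, single-nucleotide variants, half-site ablations and random human genomic background sequences. Incubation lasted 1 h with ligand-free nuclear receptor dimers in PBS pH 7.4, 2% milk, 0.02% Triton X-100, 1 mM DTT, 0.2 mg/mL BSA and 0.4 mg/ml salmon testes DNA. Antibodies against each partner (one per run) detected bound dimers, and fluorescence scans were regression-normalized. Binding z-scores take the random background probes as reference.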

Sequence	PBM binding z-score
TGAATGAGGTTAAAGATCAGAGAACGTGGCGTCG	1.8
GCAGACAGGTGAAACGCAGGTAAGTCAGGGTGGC	-0.562
TGTCATAGTTCAAAGGTAACGTAAGTATCCACAC	2.96
TAGCCTAGGTCATTAAGGGGCCAGTATAGAAAGC	2.52
CGGACGAGGGCATGAGTTGATAGCAAATGCCGAT	1.21
ATCTCAAGGTAAAAGTTCAGTGAATCCCGAGGAT	1.6
CCTACTGGCCCAAGGTCATTGATCAGTCAAAGCA	3.26
GGATCGAGGGCAAAGTTGATAGCATCTGTCGACG	1.44
AGTCAAAGTGCACTAGGTAACGTAAGATTCAGCT	0.166
AGAACGAGGGCACGCGGAGTTGATAGCAGAGTAG	1.95
CCTCGGAGGACAATAGGAGGTCAGAGCTGCCAGA	1.51
CCGACTGGGCCAAGGTTACCATAACGCACAGCCA	-0.185
TCATATAGGGAAACAGGTGAAAGTCCGTAAGTTA	0.918
TAGCCTAGGTCATGCGGGCCAGTTTAGTGTCGGC	2.97
ACTAGCAGGCCAAATTTGGGTCACTCAAACAAAG	0.734
CAAACTAGGTCAGAGGTCAAAGTCGAGCCAACCA	6.04
TTACCAAGGAGAAGGTCGTTGATCCCTCTGTAGA	0.838
AGTCACAGTTCAGGACGAGGTAACGTAAAGCACG	1.12
TCATATAGGTAATACAGGTGCAAGTCGGCATCTA	1.91
CCGAGTAGGTTACGGGGCATTCAGGCAACGGTGA	0.208
CAAACTAGGTCAACAGGTCAAAGTCCGCTTCCCG	4.87
ATCTCTAGGTAAGACTCAGTTCTGTGAAGAACGC	0.069
